# Source: PubChem (National Center for Advancing Translational Sciences (NCATS))
# Shown are actives, neighbours in structure and some others; about 8% of the full set was active somewhere.
# KB-3-1 tox: qHTS assay for MDR1-selective chemotherapeutics: Primary screen using the parental adenocarcinoma cell KB-3-1 | Potency, µM (doses to about 46.1 µM), actives largely listed as cytotoxic | AID 1347075, 2019 | KB-3-1 viability, CellTiter-Glo ATP luminescence, 72 h | actives 1.4% (n = 400,000); further: on the % scale 0 is the no-effect control and ±100 the full control effect; nearly all actives have a fitted effect of over 60% in size
#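 Cytotoxicity measured as CellTiter-Glo luminescence after 72 h at 37 C. Compound titrations were pinned onto drug-naive KB-3-1 parental adenocarcinoma cells grown in DMEM with 10% FBS, and normalized data fitted to concentration-response curves.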
# KB-V1 cytotox: qHTS assay for MDR1-selective chemotherapeutics: Primary screen using the drug-selected MDR subline cells KB-V1; KB-V1 MDR cells viability, CellTiter-Glo, 72 h; Potency, µM (series often up to 46.1 µM), usual class: cytotoxic; actives 3.4% (n = 400,000); AID 1347076, 2019; further: on the % scale 0 is the no-effect control and ±100 the full control effect; nearly all actives have a fitted effect of over 60% in size
#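 Drug-selected KB-V1 cells, grown in DMEM lacking phenol red with 10% FBS, receive compound titrations; after three days at 37 degrees C, surviving cell ATP is quantified by CellTiter-Glo luminescence and responses normalized and curve-fitted.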
# MCF10A rerep: A quantitative high throughput screen for small molecules that induce DNA re-replication in MCF 10a normal breast cells; MCF 10A DNA re-replication, Hoechst nuclear intensity, 48 h; AID 624296, 2012; actives 2.9% (n = 350,000); Potency, µM (highest dose often 46.1 µM), for the others: at the top dose activity, positive = re-replication, hits mostly activators; further: % of control where 0% means no effect; nearly all actives have a fitted effect of over 50% in size
# SW480 rereplic: A quantitative high throughput screen for small molecules that induce DNA re-replication in SW480 colon adenocarcinoma cells | SW480 DNA re-replication, Hoechst DNA content imaging, 48 h | Potency, µM (series often up to 46.1 µM), for inactives: at the highest dose re-replication activation, usual class: activators | actives 1.8% (n = 340,000) | AID 624297, 2012; further: % of control where 0% means no effect; nearly all actives have a fitted effect of over 55% in size
#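 Compounds, transferred as 23 nL by pin tool, were incubated with cells for 48 hr; DNA content per nucleus was then quantified by Hoechst staining and fluorescence plate imaging.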
# HT1080-NT tox: qHTS for induction of synthetic lethality in tumor cells producing 2HG: qHTS for the HT-1080-NT fibrosarcoma cell line; actives 1.6% (n = 360,000); HT-1080-NT fibrosarcoma viability, CellTiter-Glo ATP luminescence, 48 h; AID 686970, 2013; Potency, µM (series often up to 46.1 µM), for the others: at the highest dose activity, negative = less viability, most hits filed as cytotoxic;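 further: NT is the 2HG producing partner of a matched IDH1 knockdown line; 0% = DMSO-treated cells and -100% = media-only wells without cells; nearly all actives have a fitted effect of over 55% in size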
#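 A 48-hour cytotoxicity screen used HT-1080-NT cells plated 2 hours before compound delivery. ATP-based CellTiter-Glo luminescence measured viability, normalized to DMSO and no-cell controls.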
# HT1080 IDH1KD tx: qHTS for induction of synthetic lethality in tumor cells producing 2HG: qHTS for the HT-1080-IDH1KD cell line. actives 2% (n = 360,000). HT-1080 IDH1 knockdown viability, ATP luminescence, 48 h. Potency, µM (doses to about 46.1 µM), inactives show at the highest dose activity, negative = toxicity, hits mostly cytotoxic;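 further: 0% = DMSO wells and -100% = cell-free medium wells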
#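 After a 2 h attachment period, IDH1KD HT-1080 cells took pin-transferred compound for 48 h at 37 °C; ATP-based luminescence after 10 min room-temperature reagent incubation reported viability.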
# * hit, by the source's call; i = inactive; ? = inconclusive; . = no result shown; ! = not active in a repeat; [ ] = dose if it differs, or a comment. The call rests on the fitted dose curve; in most records, active means well fitted curve in the direction sought with a large enough effect; inconclusive means small, poorly fitted or top-dose-only effect, or another doubt; inactive means no such curve, though single readings can be large; an effect the other way counts as inactive or inconclusive. Potency means the concentration at half of the fitted maximal effect.
SMILES,KB-3-1 tox,KB-V1 cytotox,MCF10A rerep,SW480 rereplic,HT1080-NT tox,HT1080 IDH1KD tx
CCn1ncc(Cl)c1C(=O)NC(=S)Nc1ccccc1Br,?,16.4µM*,17.0%,-0.5%,1.1%,-0.4%
Cc1ccccc1OCC(=O)N/N=C/c1cccc2cccnc12,i,?,17.4%,?,-13.7%,?
COc1ccc(NC(=O)C2(S(=O)(=O)c3ccc(C)cc3)CC2)c(OC)c1,i,i,.,.,.,.
CCOc1ccc(S(=O)(=O)N2CCN(C(=O)c3ccco3)CC2)cc1,i,i,-2.1%,?,2.5%,12.1%
Cc1c2cnccc2c(C)c2c1oc1ccccc12,?,11.6µM*,?,?,-1.7%,6.0%
Nc1ccc2nc(N3CCOCC3)sc2c1,i,i,-1.0%,-0.3%,-5.2%,-1.2%
COc1cccc(NC(=O)CSc2nc3n[nH]c(C)c3c(=N)n2-c2cccc(OC)c2)c1,i,i,13.2%,3.5%,?,-9.8%[9.24 µM]
CC(C)(C)C(=O)CSc1nc2c(c(-c3cccs3)c1C#N)CCC2,i,i,4.11µM*,?,-1.2%,-0.1%
CN1CCN(CCOC2Cc3ccccc3Sc3ccc(Cl)cc32)CC1 (configuration not stated),?,23.1µM*,23.1µM*,-7.5%,-5.9%,-3.7%
COc1cc(C(=O)NCc2nnc(SCC(=O)N3CCCCCC3)o2)cc(OC)c1OC,i,i,6.0%,-1.0%,2.8%,11.3%
O=C(C1CCC(CNS(=O)(=O)c2cccs2)CC1)N1CCN(c2ccc(F)cc2)CC1 (configuration not stated),?,i,16.4µM*,26.1%,-13.4%,-16.6%
CC(Oc1ccccc1)C(=O)Nc1cccc(-c2cn3cccnc3n2)c1 (configuration not stated),i,i,.,.,.,.
CN1N=C2c3ccccc3CCCC2C1c1ccc(F)cc1 (configuration not stated),i,i,?,20.6µM*,-15.7%,-17.4%
CSc1ncccc1C(=O)NC(C)CCc1ccccc1 (configuration not stated),i,i,-5.9%,2.4%,-8.3%,-6.2%
Cc1cc2nc(-c3ccc[nH]c3=O)n(Cc3ccc(F)cc3)c2cc1C,i,i,3.5%,9.9%,-4.1%,-10.9%
COc1cccc(/C=N/NC(=O)c2ccc(-c3ccccc3)cc2)c1O,5.8µM*,?,?,?,?,?
COc1cccc(-n2c(-c3ccco3)nc3nc4ccccc4nc32)c1,i,i,-10.2%,-694.2%,16.9%,12.6%
COc1ccccc1CNC(=O)c1ccc2c(c1)nc(C)n2-c1cccc(C)c1,i,i,.,.,.,.
COc1ccc(NC(=O)CCCC2CCCCC2)cc1S(=O)(=O)N1CCCCC1,?,9.2µM*,?,?,-10.9%,-20.9%
CCOC(=O)[C@]12CCCC=C1N(Cc1ccc3c(c1)OCO3)C(=O)[C@H](CC(=O)NCCCCc1ccccc1)C2,?,?,.,.,?,11.6µM*
O=C1/C(=C\c2cccc([N+](=O)[O-])c2O)SC(=S)N1Cc1ccccc1,?,i,14.1%,2.3%,-17.4%,0.1%
COc1cc2c(cc1OC)C(C)N(C(=O)c1ccc(C)o1)CC2 (configuration not stated),?,16.4µM*,20.1%,?,?,?
Cc1cc(N2CCN(C)CC2)nc2ccc(NC(=S)NCCN3CCc4ccccc4C3)cc12,i,i,?,?,-10.6%,-26.1%
COCCN(C(=O)c1sc2ccccc2c1Cl)c1c(N)n(CC(C)C)c(=O)[nH]c1=O,i,i,4.8%,-0.5%,12.9%,2.3%
